Laboratory results reported in PubChem BioAssay AID493168 (National Center for Advancing Translational Sciences (NCATS), 2011).
Records with an inconclusive call do not appear. The source made the active and inactive calls. Calls follow the shape of the dose curve; as a rule, active = well fitted inhibition curve with a large enough effect; inconclusive = small, poorly fitted or top-dose-only effect, or effect the other way; inactive = flat fitted curve, though single readings scatter.

target: Ubiquitin carboxyl-terminal hydrolase 2 (Homo sapiens) (UniProt O75604); test: Confirmation Assay for Inhibitors of Ubiquitin-specific Protease USP2a Using CHOP2 as the Reporter; details: USP2 core, Ub-CHOP2 coupled reporter fluorescence; series mostly up to 38.3 µM; activity change, negative = inhibition: at the top concentration; also: nearly all actives have a fitted effect of over 55% in size;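 as to activity change, negative = inhibition: plate controls were DMSO wells for no effect and full inhibition by NEM control for full effect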
How it was run: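 USP2 core (10 nM final) was preincubated with compound for 30 min at RT in Tris-HCl pH 8.0, CaCl2, beta-mercaptoethanol, CHAPS. Ub-CHOP2 and reporter substrate (25 nM final each) were added, and fluorescence (Ex 485/Em 531 nm) was read after 60 min.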
Potency is read from the fitted curve at half-maximal effect.

Ubiquitin carboxyl-terminal hydrolase 2 (Homo sapiens), sequence (O75604 whole entry, looked up): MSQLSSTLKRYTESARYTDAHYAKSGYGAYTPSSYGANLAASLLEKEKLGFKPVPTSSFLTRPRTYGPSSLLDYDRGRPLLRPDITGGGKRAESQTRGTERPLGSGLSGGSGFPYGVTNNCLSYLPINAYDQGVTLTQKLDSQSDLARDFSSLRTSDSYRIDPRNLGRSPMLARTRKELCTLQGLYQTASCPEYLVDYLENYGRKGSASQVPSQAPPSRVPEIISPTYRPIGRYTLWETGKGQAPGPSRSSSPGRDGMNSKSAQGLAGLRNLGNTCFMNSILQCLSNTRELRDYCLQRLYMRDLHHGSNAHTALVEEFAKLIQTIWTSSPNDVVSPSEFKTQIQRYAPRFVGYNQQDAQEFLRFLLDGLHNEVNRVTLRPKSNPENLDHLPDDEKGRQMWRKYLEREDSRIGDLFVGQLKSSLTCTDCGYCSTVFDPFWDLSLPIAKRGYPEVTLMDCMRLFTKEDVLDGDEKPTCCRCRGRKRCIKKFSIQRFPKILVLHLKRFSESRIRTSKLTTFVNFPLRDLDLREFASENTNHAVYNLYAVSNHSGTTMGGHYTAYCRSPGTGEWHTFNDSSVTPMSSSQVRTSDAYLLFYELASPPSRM

Activity change, negative = inhibition, inactive:
O=C(Nc1ccc(Nc2ccncc2)cc1)c1ccc(Nc2ccnc3ccc([N+](=O)[O-])cc23)cc1[N+](=O)[O-] -16.8%
Cc1nc(NC(C)C)c2cnn(CCc3ccccc3)c2n1 -3.81%
Cc1cc(NC(=O)CN2C(=O)NC3(CCCCC3C)C2=O)no1 (centres undefined) -0.642%
CC(C)Cn1c(SCC(N)=O)nnc1-c1cccc(S(=O)(=O)N2CCOCC2)c1 3.21%
O=c1/c(=C/c2ccco2)sc2n1CN(c1cccc(Br)c1)CN=2 -1.62%
Cc1ccc(/C=C/S(=O)(=O)N2CCC(C(=O)O)CC2)cc1 1.75%
CCOC(=O)C(=O)Nc1nc(-c2ccc3c(c2)CCN3C(=O)C2CC2)c(C)s1 -0.268%
COC1=CCC2([N+](=O)[O-])CN(CCO)CC1([N+](=O)[O-])C2 (centres undefined) -1.18%
COc1cccc(N2CCN(C(=O)CN(C)S(=O)(=O)c3ccc4c(c3)CCC(=O)N4)CC2)c1 0%
CC(C)c1ccc(C2=C(O)c3ccccc3C(=O)C2=O)cc1 -0.0729%
Cc1ccc(C2=[N+]([O-])C(C)N(O)C2(C)C)o1 (centres undefined) -1.21%
CCOC(=O)c1sc(NC(=O)Nc2ccccc2)cc1C 2.01%
Cc1ccc(-c2cc(-c3ccc(C)cc3)[n+](-c3ccc(C(=O)[O-])cc3)c(-c3ccc(C)cc3)c2)cc1 -2.45%
CCOC(=O)CN1C(=O)S/C(=C/c2ccc(O)c([N+](=O)[O-])c2)C1=O -2.79%
COc1cccc(NC(=O)c2ccccc2-c2nc(-c3cccc(C)c3)no2)c1 1.17%
CC12CN3CC(C)(CN(C1)C3c1ccc(Cl)cc1Cl)C2O (centres undefined) -1.87%
Cc1ccc2[nH]c(=O)c(COC(=O)c3ccccn3)cc2c1 3.32%
COc1cccc(NC(=O)Cc2ccccc2)c1 0.289%
CC(C)(C)OC(=O)C[C@H]1C/C=C\C[C@H](CC(=O)N(CCO)Cc2ccccc2)C(=O)NC[C@H](c2ccccc2)OC1=O 3.72%
CC1(C)CC(=O)C2=C(C1)N(Cc1ccco1)C(=O)NC2(C(F)(F)F)C(F)(F)F 5.78%

Potency, active:
CCOC(=O)C1CCCN(C(=O)c2cc(-c3ccco3)nc3ccccc23)C1 (centres undefined) 18.5 µM
O=C(CSc1nnc(SCc2ccccc2)s1)N/N=C/C=C/c1ccco1 13.1 µM
CC(C)C(C(=O)O)N1C(=O)/C(=C/C=C/c2ccco2)SC1=S (centres undefined) 6.56 µM
O=C1/C(=C/C=C/c2ccco2)SC(=S)N1NS(=O)(=O)c1ccccc1 8.26 µM
